Reference: PubChem BioAssay (NCATS)
Records with an inconclusive call do not appear. Entries that show only a call come without a potency. The source made the active and inactive calls. The call rests on the fitted dose curve; in most records, active means well fitted inhibition curve with a large enough effect; inconclusive means small, poorly fitted or top-dose-only effect; inactive means flat fitted curve, though single readings scatter.

Legend:
[1] = target: Glutathione peroxidase 1 (Homo sapiens) (UniProt P07203); assay: Primary qHTS Assay for Inhibitors of Recombinant Selenoprotein Glutathione Peroxidase 1 (GPX1) (AID 1845191); conditions: recombinant GPX1, GR-coupled NADPH fluorescence, 15 min; series mostly up to 48.8 µM
Sequence of Glutathione peroxidase 1 (Homo sapiens) (P07203 whole entry, looked up): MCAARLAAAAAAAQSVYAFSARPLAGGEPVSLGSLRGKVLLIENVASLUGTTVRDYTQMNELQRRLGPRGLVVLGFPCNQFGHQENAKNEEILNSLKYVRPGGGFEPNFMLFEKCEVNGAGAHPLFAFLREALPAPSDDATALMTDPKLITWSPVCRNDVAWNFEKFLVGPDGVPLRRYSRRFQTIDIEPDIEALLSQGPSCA
Summary of the method: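 GR-coupled readout: NADPH consumption tracked by fluorescence, ex 340/em 450 nm, at t=0 and after 15 min at RT. Final mix 10 nM GPX1, 1 mM GSH, 0.5 mM CHP, 0.5 mM NADPH, 100 nM GR, 0.01% BSA, following 30 min enzyme–compound preincubation.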

[2] = target: Phospholipid hydroperoxide glutathione peroxidase GPX4 (Homo sapiens) (UniProt P36969); assay: Primary qHTS Assay for Inhibitors of Recombinant Selenoprotein Glutathione Peroxidase 4 (GPX4) (AID 1845192); conditions: recombinant GPX4, GR-coupled NADPH fluorescence, 15 min; series mostly up to 50 µM; further: potency means the concentration at half of the fitted maximal effect
Sequence of Phospholipid hydroperoxide glutathione peroxidase GPX4 (Homo sapiens) (P36969 whole entry, looked up): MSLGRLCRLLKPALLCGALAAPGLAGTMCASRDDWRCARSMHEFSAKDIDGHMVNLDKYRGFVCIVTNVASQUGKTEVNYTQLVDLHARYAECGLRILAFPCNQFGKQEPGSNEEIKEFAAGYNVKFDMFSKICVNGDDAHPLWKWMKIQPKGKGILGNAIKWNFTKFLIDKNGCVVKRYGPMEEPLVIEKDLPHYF
Summary of the method: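 Steps: GPX4 plus compound, 30 min RT; add GR/GSH/NADPH master mix; start with cumene hydroperoxide; read 340/450 nm fluorescence at 0 and 15 min. Finals were 200 nM GPX4, 1 mM GSH, 0.5 mM CHP, 0.5 mM NADPH, 100 nM GR.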
Further: nearly all actives have a fitted effect of over 65% in size.

Row | SMILES | Potency [1] | Potency [2]
1 | CC(CNC1CCCCC1)OC(=O)c1ccccc1 (centres undefined) | inactive | inactive
2 | COc1cc(C)nc(-n2nc(C)cc2OC)n1 | inactive | inactive
3 | CCOC(=O)c1ccc(N)cc1 | inactive | inactive
4 | NC1CCN(c2nc3c(cc2F)c(=O)c(C(=O)O)cn3-c2ccc(F)cc2F)C1 (centres undefined) | inactive | inactive
5 | N#C/C(=C1\SCC(c2ccccc2Cl)S1)n1ccnc1 (centres undefined) | inactive | inactive
6 | COc1ccc(C(=O)c2ccccc2)c(O)c1 | inactive | inactive
7 | CCN(CC)CCOC(=O)C1(c2ccccc2)CCCC1 | inactive | inactive
8 | O=C(Nc1ccc([N+](=O)[O-])cc1)Nc1ccc([N+](=O)[O-])cc1 | inactive | inactive
9 | C[N+]1(CC2COC(c3ccccc3)(C3CCCCC3)O2)CCCCC1 (centres undefined) | inactive | inactive
10 | Nc1nc(Cl)nc2c1ncn2[C@@H]1O[C@H](CO)[C@@H](O)[C@@H]1F | inactive | inactive
11 | C#C[C@]1(O)CC[C@H]2[C@@H]3CCC4=CC(=O)CC[C@@H]4[C@H]3CC[C@@]21CC | inactive | inactive
12 | CC(C)Cc1ccc(CC(=O)O)cc1 | inactive | inactive
13 | O=C(Nc1cccc(C2=NCCN2)c1)Nc1cccc(C2=NCCN2)c1 | inactive | inactive
14 | C[N+]12CCC(CC1)C(OC(=O)C(O)(c1ccccc1)c1ccccc1)C2 (centres undefined) | inactive | inactive
15 | CN(CCCN1c2ccccc2CCc2ccccc21)CC(=O)c1ccc(Cl)cc1 | inactive | inactive
16 | COc1ccc(CN(CCN(C)C)c2ncccn2)cc1 | inactive | inactive
17 | C#C[C@]1(OC(C)=O)CC[C@H]2[C@@H]3CCC4=C/C(=N/O)CC[C@@H]4[C@H]3CC[C@@]21CC | inactive | inactive
18 | CO[C@H]1C=CO[C@@]2(C)Oc3c(C)c(O)c4c(O)c(c(/C=N/N5CCN(C)CC5)c(O)c4c3C2=O)NC(=O)/C(C)=C\C=C[C@H](C)[C@H](O)[C@@H](C)[C@@H](O)[C@@H](C)[C@H](OC(C)=O)[C@@H]1C | inactive | 17.8 µM (active)
19 | CCC(Cc1c(I)cc(I)c(N)c1I)C(=O)O (centres undefined) | inactive | inactive
20 | CCCN(CCC)S(=O)(=O)c1ccc(C(=O)O)cc1 | inactive | inactive
21 | CCN(CC)CCOC(=O)C(Cc1cccc2ccccc12)CC1CCCO1 (centres undefined) | inactive | inactive
22 | NC(=O)C1(N2CCCCC2)CCN(CCCC(=O)c2ccc(F)cc2)CC1 | inactive | inactive
23 | Cc1ccccc1OCC(O)CO (centres undefined) | inactive | inactive
24 | COc1cc(NS(=O)(=O)c2ccc(N)cc2)ncn1 | inactive | inactive
25 | O=C(Nc1ccccc1)OCC(CN1CCCCC1)OC(=O)Nc1ccccc1 (centres undefined) | – | inactive
